Reference: paper PMC5540273 (PLoS ONE, 2017)

Legend:
Conditions in all cases: concentration: 1 μM, replicates: in singlicate; n = 1
PKMYT1 = system: PKMYT1
PKN1 = system: PKN1
PKN2 = system: PKN2
PLK1 = system: PLK1
PLK2 = system: PLK2
PLK3 = system: PLK3
PLK4 = system: PLK4
PRKCD = system: PRKCD
PRKCE = system: PRKCE
PRKCH = system: PRKCH
PRKCI = system: PRKCI
PRKCQ = system: PRKCQ
PRKD1 = system: PRKD1
PRKD2 = system: PRKD2
PRKD3 = system: PRKD3
PRKG1 = system: PRKG1
PRKG2 = system: PRKG2
PRKR = system: T1, PRKR
T1 construct: gene EIF2AK2

PRKX = system: PRKX
PRP4 = system: PRP4
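Note: KINOMEscan kinase panel screen.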

| SMILES | %Inh (PKMYT1) [%] | %Inh (PKN1) [%] | %Inh (PKN2) [%] | %Inh (PLK1) [%] | %Inh (PLK2) [%] | %Inh (PLK3) [%] | %Inh (PLK4) [%] | %Inh (PRKCD) [%] | %Inh (PRKCE) [%] | %Inh (PRKCH) [%] | %Inh (PRKCI) [%] | %Inh (PRKCQ) [%] | %Inh (PRKD1) [%] | %Inh (PRKD2) [%] | %Inh (PRKD3) [%] | %Inh (PRKG1) [%] | %Inh (PRKG2) [%] | %Inh (PRKR) [%] | %Inh (PRKX) [%] | %Inh (PRP4) [%] |
| --- | --- | --- | --- | --- | --- | --- | --- | --- | --- | --- | --- | --- | --- | --- | --- | --- | --- | --- | --- | --- |
| COC(=O)Nc1nc2cc(Oc3ccc(NC(=O)Nc4cc(F)ccc4F)cc3)ccc2[nH]1.Cl [GW701424] | 0 | 0 | 0 | 0 | 0 | 0 | 0 | 0 | 12 | 5 | 0 | 0 | 0 | 0 | 6 | 0 | 0 | 0 | 0 | 62 |
| Nc1nc(-c2ccc3c(N)n[nH]c3c2)cc(N2CCCC2)n1 [GSK2227430] | 0 | 10 | 0 | 0 | 0 | 0 | 0 | 0 | 0 | 5 | 0 | 18 | 0 | 0 | 13 | 0 | 75 | 0 | 1 | 46 |
| COc1cc(Nc2nccc(N3CCC(NC(=O)c4cccc(NC(C)=O)c4)C3)n2)cc(OC)c1OC (centres unmarked) [GSK1379754] | 0 | 0 | 0 | 0 | 0 | 3 | 75 | 8 | 0 | 2 | 0 | 24 | 0 | 0 | 0 | 15 | 0 | 0 | 27 | 20 |
| O=c1cc(N2CCOCC2)nc2n(Cc3cccc(Cl)c3Cl)c(C3CC3)nn12 [GSK2358994] | 0 | 2 | 0 | 0 | 0 | 16 | 9 | 0 | 33 | 0 | 4 | 0 | 13 | 0 | 17 | 14 | 0 | 0 | 0 | 0 |
| Cc1cccc(Cn2ccn3c(=O)cc(N4CCOCC4)nc23)c1 [GSK2297542] | 16 | 0 | 0 | 14 | 0 | 0 | 0 | 9 | 2 | 31 | 14 | 28 | 13 | 7 | 24 | 0 | 9 | 0 | 23 | 1 |
| CNc1ncnc2[nH]ncc12 [SKF-18355] | 1 | 0 | 2 | 31 | 12 | 23 | 6 | 0 | 12 | 0 | 0 | 0 | 0 | 0 | 0 | 0 | 0 | 0 | 0 | 0 |
| Fc1ccc(-c2ncn(CCCN3CCOCC3)c2-c2ccccn2)cc1 [SB-211742] | 0 | 0 | 9 | 12 | 0 | 0 | 0 | 28 | 0 | 0 | 100 | 0 | 0 | 31 | 0 | 0 | 1 | 12 | 0 | 44 |
| CN(C(=O)c1ccc(-c2cc(-c3c[nH]nc3-c3ccccn3)ccn2)cc1)C1CCOCC1 [GW810083] | 4 | 0 | 0 | 0 | 0 | 0 | 2 | 24 | 4 | 0 | 18 | 0 | 10 | 0 | 0 | 0 | 10 | 0 | 0 | 0 |
| COCCNC(=O)c1ccc(-c2cc(C(=O)NC3CC3)cc(F)c2C)cc1 [GW868318] | 10 | 0 | 20 | 66 | 46 | 33 | 34 | 15 | 36 | 0 | 9 | 2 | 2 | 0 | 0 | 7 | 27 | 4 | 0 | 0 |
| CC(C)Oc1ccc2c(-c3ccnc(Nc4ccc(N5CCN(C)CC5)cc4)n3)cnn2n1 [GW696155] | 0 | 31 | 4 | 25 | 62 | 95.9 | 96.8 | 0 | 28 | 0 | 26 | 0 | 86 | 97.6 | 100 | 0 | 4 | 92.2 | 0 | 95 |
| O=c1cc(N2CCOCC2)nc2n(Cc3cccc(C(F)(F)F)c3)ccn12 [GSK2297543] | 0 | 29 | 5 | 3 | 0 | 0 | 0 | 8 | 0 | 9 | 4 | 8 | 0 | 1 | 0 | 27 | 0 | 8 | 0 | 22 |
| CCn1cnc2c(N)ncnc21 [GW345098] | 5 | 20 | 0 | 0 | 7 | 18 | 27 | 0 | 18 | 9 | 13 | 0 | 9 | 0 | 23 | 13 | 0 | 0 | 0 | 1 |
| Cc1cn2c(=O)cc(N3CCOCC3)nc2n1Cc1cccc(Cl)c1Cl [GSK2334006] | 12 | 33 | 0 | 24 | 0 | 0 | 0 | 0 | 13 | 28 | 31 | 28 | 0 | 10 | 18 | 0 | 0 | 0 | 24 | 0 |
| O=C(NCCCN1CCOCC1)c1cccc(Nc2nccc(Nc3ccc(Oc4ccccc4)cc3)n2)c1 [GW663929] | 0 | 16 | 0 | 0 | 0 | 4 | 17 | 0 | 4 | 0 | 12 | 0 | 13 | 25 | 17 | 0 | 5 | 20 | 17 | 21 |
| CC(=O)Nc1ccc(COc2ccc(Nc3ccnc4cc(-c5ccccn5)ccc34)cc2)cc1.Cl [GW440148] | 0 | 32 | 0 | 0 | 0 | 0 | 0 | 0 | 0 | 0 | 15 | 0 | 18 | 14 | 0 | 0 | 8 | 27 | 12 | 27 |
| Cl.Oc1cccc(Nc2ccnc3cc(-c4ccncc4)ccc23)c1 [GW494601] | 63 | 0 | 0 | 30 | 0 | 0 | 25 | 0 | 7 | 0 | 22 | 0 | 25 | 29 | 17 | 0 | 1 | 21 | 0 | 34 |
| Cn1ccc2ncnc(Oc3ccc(NC(=O)Nc4ccncc4)c(Cl)c3)c21 | 2 | 0 | 0 | 0 | 8 | 0 | 0 | 6 | 0 | 16 | 0 | 0 | 14 | 0 | 0 | 3 | 0 | 0 | 0 | 14 |
| N#Cc1ccc(-c2cc(-c3c[nH]nc3-c3ccccn3)ccn2)cc1 [GW693028] | 1 | 0 | 0 | 0 | 0 | 0 | 0 | 0 | 16 | 18 | 0 | 15 | 63 | 40 | 0 | 0 | 0 | 0 | 2 | 41 |
| O=C1NC(=O)C(N2CCc3ccccc32)=C1c1cccc(Cl)c1 [SB-408010] | 20 | 0 | 3 | 27 | 0 | 4 | 25 | 0 | 19 | 13 | 1 | 29 | 4 | 6 | 3 | 0 | 0 | 0 | 0 | 8 |
